Assay results taken from PubChem BioAssay AID1159580 (chemical genetic matrix, 2015).
In all, about 5,500 compounds went through this assay and about 2,000 (36%) were called active. Roughly 18% stayed inconclusive and do not appear here. Some of the results follow. A number with no mark means an inactive call. Cut-off read from the data, not from the text of the source: active = normalized growth mostly below about 0.91 (no sharp cut-off); inconclusive = no clear call, values can overlap the other calls; inactive = mostly above about 0.92.

Assay: chemical genetic growth profiling, strain panel (AID 1159580);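 note: tested at 20 µM; growth read once vehicle control cultures reached saturation at 30 °C; 1 = growth at the plate median or of vehicle wells; lower values mean less growth of the strain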
Conditions: S. cerevisiae deletion strains, growth OD

With `COc1ccc(-c2coc3cc(O)ccc3c2=O)c(O)c1O` the normalized growth (locus YAL021C, strain ccr4, active compounds read low) was 0.817 (active), the normalized growth (locus YAL026C, strain drs2, active compounds read low) was 0.818 (active) and the normalized growth (locus YAL030W, strain snc1, active compounds read low) was 0.874 (active). For the same molecule, the normalized growth (locus YBL061C, strain skt5, active compounds read low) was 0.825 (active), the normalized growth (locus YBR009C, strain hhf1, active compounds read low) was 0.955 and the normalized growth (locus YBR023C, strain chs3, active compounds read low) was 0.877 (active). The normalized growth (locus YBR171W, strain sec66, active compounds read low) was 0.984, the normalized growth (locus YBR231C, strain swc5, active compounds read low) was 0.837 (active) and the normalized growth (locus YBR279W, strain paf1, active compounds read low) was 0.893 (active). The normalized growth (locus YCL011C, strain gbp2, active compounds read low) was 0.898 (active), the normalized growth (locus YCL016C, strain dcc1, active compounds read low) was 0.94 and the normalized growth (locus YCL061C, strain MRC1, active compounds read low) was 0.925. It also gave a normalized growth (locus YCL069W, strain vba3, active compounds read low) of 0.979, a normalized growth (locus YCR088W, strain abp1, active compounds read low) of 0.971 and a normalized growth (locus YDL005C, strain med2, active compounds read low) of 0.979. The normalized growth (locus YDL040C, strain nat1, active compounds read low) was 0.999, the normalized growth (locus YDR001C, strain nth1, active compounds read low) was 0.976 and the normalized growth (locus YDR069C, strain doa4, active compounds read low) was 0.762 (active). The normalized growth (locus YDR137W, strain rgp1, active compounds read low) was 1.06, the normalized growth (locus YDR159W, strain sac3, active compounds read low) was 1.05 and the normalized growth (locus YDR195W, strain ref2) was 0.992. The normalized growth (locus YDR297W, strain sur2, active compounds read low) was 0.898 (active), the normalized growth (locus YDR334W, strain swr1, active compounds read low) was 0.872 (active) and the normalized growth (locus YDR335W, strain msn5, active compounds read low) was 0.948. For the same molecule, the normalized growth (locus YDR392W, strain spt3, active compounds read low) was 0.869, the normalized growth (locus YEL003W, strain gim4, active compounds read low) was 0.977 and the normalized growth (locus YEL037C, strain rad23, active compounds read low) was 0.969. For the same molecule, the normalized growth (locus YEL061C, strain CIN8 (second series), active compounds read low) was 0.963, the normalized growth (locus YER015W, strain faa2, active compounds read low) was 0.737 (active) and the normalized growth (locus YER016W, strain bim1, active compounds read low) was 0.94. The normalized growth (locus YER111C, strain swi4, active compounds read low) was 0.933, the normalized growth (locus YER155C, strain BEM2 (second series), active compounds read low) was 0.944 and the normalized growth (locus YFR010W, strain ubp6, active compounds read low) was 0.873 (active). The normalized growth (locus YGL167C, strain pmr1, active compounds read low) was 0.979, the normalized growth (locus YGL173C, strain kem1, active compounds read low) was 0.671 (active) and the normalized growth (locus YGL227W, strain vid30, active compounds read low) was 0.989. The normalized growth (locus YGL240W, strain doc1, active compounds read low) was 0.964, the normalized growth (locus YGL253W, strain hxk2, active compounds read low) was 0.881 (active) and the normalized growth (locus YHR013C, strain ard1, active compounds read low) was 0.861. The normalized growth (locus YHR027C, strain rpn1, active compounds read low) was 0.669 (active), the normalized growth (locus YHR030C, strain SLT2, active compounds read low) was 1.02 and the normalized growth (locus YHR079C, strain IRE1, active compounds read low) was 1.02. The normalized growth (locus YHR142W, strain chs7, active compounds read low) was 0.86 (active), the normalized growth (locus YJL092W, strain hpr5, active compounds read low) was 0.975 and the normalized growth (locus YJL095W, strain BCK1 (second series), active compounds read low) was 0.952. For the same molecule, the normalized growth (locus YJL095W, strain BCK1, active compounds read low) was 1.01, the normalized growth (locus YJL115W, strain asf1, active compounds read low) was 0.968 and the normalized growth (locus YJL129C, strain trk1, active compounds read low) was 1.03. The normalized growth (locus YJL154C, strain vps35, active compounds read low) was 0.988, the normalized growth (locus YJL164C, strain tpk1, active compounds read low) was 0.863 (active) and the normalized growth (locus YJL166W, strain qcr8, active compounds read low) was 0.817 (active). The normalized growth (locus YJR066W, strain TOR1, active compounds read low) was 0.927, the normalized growth (locus YKL160W, strain elf1, active compounds read low) was 0.902 (active) and the normalized growth (locus YKR026C, strain gcn3, active compounds read low) was 0.995. It also gave a normalized growth (locus YKR091W, strain srl3, active compounds read low) of 0.991, a normalized growth (locus YLL001W, strain dnm1, active compounds read low) of 0.971 and a normalized growth (locus YLL026W, active compounds read low) of 0.98. It also gave a normalized growth (locus YLL041C, strain sdh2, active compounds read low) of 0.968, a normalized growth (locus YLR027C, strain aat2, active compounds read low) of 0.93 and a normalized growth (locus YLR113W, strain HOG1, active compounds read low) of 1.01. For the same molecule, the normalized growth (locus YLR221C, strain rsa3, active compounds read low) was 0.92, the normalized growth (locus YLR258W, strain gsy2, active compounds read low) was 0.947 and the normalized growth (locus YLR262C, strain YPT6 (second series), active compounds read low) was 0.743 (active). For the same molecule, the normalized growth (locus YLR320W, strain mms22, active compounds read low) was 0.905, the normalized growth (locus YLR342W, strain FKS1, active compounds read low) was 0.753 (active) and the normalized growth (locus YLR357W, strain rsc2, active compounds read low) was 0.749 (active). It also gave a normalized growth (locus YLR370C, strain arc18, active compounds read low) of 0.916, a normalized growth (locus YLR384C, strain iki3, active compounds read low) of 0.998 and a normalized growth (locus YML120C, strain ndi1, active compounds read low) of 1. The normalized growth (locus YMR058W, strain fet3, active compounds read low) was 0.333 (active), the normalized growth (locus YMR125W, strain sto1, active compounds read low) was 1.01 and the normalized growth (locus YMR129W, active compounds read low) was 0.967. For the same molecule, the normalized growth (locus YMR205C, strain PFK2, active compounds read low) was 0.971, the normalized growth (locus YMR231W, strain pep5, active compounds read low) was 0.937 and the normalized growth (locus YNL071W, strain lat1, active compounds read low) was 0.955. The normalized growth (locus YNL183C, strain NPR1, active compounds read low) was 0.965, the normalized growth (locus YNL209W, strain ssb2, active compounds read low) was 0.633 (active) and the normalized growth (locus YNL248C, strain rpa49, active compounds read low) was 0.939. It also gave a normalized growth (locus YNL322C, strain KRE1 (second series), active compounds read low) of 0.974, a normalized growth (locus YNR049C, strain mso1, active compounds read low) of 0.982 and a normalized growth (locus YOR001W, strain rrp6, active compounds read low) of 0.988. The normalized growth (locus YOR070C, strain gyp1, active compounds read low) was 0.943, the normalized growth (locus YOR080W, strain dia2, active compounds read low) was 0.986 and the normalized growth (locus YOR083W, strain WHI5, active compounds read low) was 0.866 (active). The normalized growth (locus YOR106W, strain vam3, active compounds read low) was 0.542 (active), the normalized growth (locus YOR231W, strain MKK1, active compounds read low) was 1.04 and the normalized growth (locus YOR265W, strain rbl2, active compounds read low) was 0.918 (active). For the same molecule, the normalized growth (locus YOR270C, strain vph1, active compounds read low) was 0.96, the normalized growth (locus YOR290C, strain snf2, active compounds read low) was 0.961 and the normalized growth (locus YPL051W, strain arl3, active compounds read low) was 0.686 (active). The normalized growth (locus YPL078C, strain atp4, active compounds read low) was 0.991, the normalized growth (locus YPL106C, strain sse1, active compounds read low) was 0.813 (active) and the normalized growth (locus YPL240C, strain hsp82, active compounds read low) was 0.975. For the same molecule, the normalized growth (locus YPL256C, strain CLN2, active compounds read low) was 1.02.
